We go through ten compounds from PubChem BioAssay AID651791 (National Center for Advancing Translational Sciences (NCATS), 2012).

Molecules are shown by their SMILES. Results filed as inconclusive are left out. The source made the active and inactive calls. Calls follow the shape of the dose curve; as a rule, active = well fitted inhibition curve with a large enough effect; inconclusive = small, poorly fitted or top-dose-only effect; inactive = no such curve, though single readings can be large or run the other way.
Potency is read from the fitted curve at half-maximal effect.

This assay is described as follows: InCell qHTS Assay for Inhibitors of the mTORC1 Signaling Pathway in MEF (Tsc2-/-, p53-/-) Cells: Hit Validation. Also: nearly all actives have a fitted effect of over 75% in size. As to conditions: phospho-rpS6 immunofluorescence, 24 h; activity change, negative = inhibition: at 38.3 µM (top of the series). The source says: The mammalian target of rapamycin (mTOR) is an intracellular serine/threonine kinase Aberrant regulation of mTOR signaling plays a causative role in a number of human diseases, including cancer, benign tumors such as lymphangioleiomyomatosis (LAM) and Tuberous Sclerosis Complex (TSC), and metabolic diseases such as diabetes and obesity. This project aims to identify inhibitors of ribosomal protein S6 (rpS6) phosphorylation. The phosphorylation of rpS6 is a key event downstream of mTOR activation. The assay uses a phospho-specific antibody of phospho-rpS6 to detect inhibitors of mTOR activation. Mutations in the Tsc1 and Tsc2 genes are the underlying genetic lesions responsible for TSC, causing constitutive activation of the mTORC1 pathway and leading to profound effects on cell metabolism. Aberrant metabolism in cancer has recently received significant attention as a target to develop therapeutic agents in the treatment of cancer.1 As Tsc2-/- cells have lost the ability to respond to energy and growth factor deprivation, these cells are unable to properly down regulate cellular biosynthetic processes in response to metabolic stress, and are thus extremely sensitive to glucose deprivation-induced death.2 A central goal of this project is to explore the unique cell survival and metabolic properties of cells with Tsc1 or Tsc2 by screening for compounds that selectively target the Tsc2-/- MEFs by screening both Tsc2-/- and WT MEF cell lines. We hope to better understand these aspects of TSC physiology in order to exploit them for therapeutic benefit. NIH Molecular Libraries Probe Production Centers Network [MLPCN] NIH Chemical Genomics Center [NCGC] MLPCN Grant: NS059428 Assay Submitter (PI): Blenis, John; Harvard University
For quantitative high throughput analysis of mTORC1 signaling, we developed a cell-based assay for immuno-fluorescence based detection of rpS6 phosphorylation on the Acumen Explorer that will be used a platform for the primary small molecule screen. Mouse embryonic fibroblasts (MEFs) are cultured in 1536-well plates using DMEM + 10% FBS. Twenty-four hrs after plating, test compounds (solubilized in DMSO) are delivered and incubated with the cells for 24 hrs at 37 degree Celsius. Following the incubation, media with compound is aspirated and the cells are fixed in 4% paraformaldehyde (PFA) containing PBS + 0.2% TX-100. Next, PFA is aspirated, cells are washed two times with PBS plus 0.2% TX-100 and the cells are blocked for 1 hr at room temperature (blocking buffer: LiCOR Blocking Buffer plus 0.2% TX-100). This is followed by aspiration and staining with Alexa-488 conjugated-phospho-rpS6 Ser235/236 antibody for 2 hours at room temperature (Cell Signaling Technology # 4803, 1:50 dilution in blocking buffer). Cells are washed two times with PBS plus 0.2% TX-100, and stained with 10 uM propidium iodide (PI) for 20-25 minutes for cell number measurement (1:500 dilution of Hoescht staining is also added for IN Cell imaging). The plates are scanned on the Acumen Explorer laser scanning instrument (TTP Labtech) using the 488nm laser for simultaneous excitation of the Alexa-488 and PI. The fluorescence emission from the Alexa-488 conjugated rpS6 phospho-235/236 antibody staining is selected using a […] band pass filter. Fluorescence emission from the PI stain is selected using a 575-640 nm band pass filter. The normalized phospho-S6 staining is calculated as the ratio of the integrated Alexa 488 intensity divided by the integrated PI intensity for the single concentration rapamycin control (7.5 nM) and DMSO columns. […] Inhibition of the pathway is defined based on the normalized phospho-S6 intensity in rapamycin treated cells. […]
(In qHTS, concentration-response curves come from the screen itself.)
With `Cc1ccccc1-n1c(/C=C/c2c(C)[nH]c3ccccc23)nc2ccccc2c1=O`, the activity change, negative = inhibition was -100%.
In the case of `CCOc1ccc(CN(CCc2ccc3c(c2)OCO3)Cc2ccc(C)cc2)cc1`, the activity change, negative = inhibition is -100%.
Same read-out and setting: under `Cc1ccc(-n2c(/C=C/c3ccc(Br)s3)nc3ccccc3c2=O)cc1C` stands -100%.
Regarding `CCN(CC)C(=O)c1ccc(NC(=O)CCn2nc(-c3ccc(C)cc3)c3ccccc3c2=O)cc1`, the activity change, negative = inhibition is -100%.
For the compound `COc1ccc2nc(NC(=O)c3nc(S(=O)(=O)Cc4cccc(C)c4)ncc3Cl)sc2c1`, the Potency is 18.5 µM (active).
With `Cc1ccccc1-c1nc(CN2C(=O)CN=C(c3ccccc3)c3ccccc32)c(C)o1`, the activity change, negative = inhibition was -100%.
On the same count and under the same terms, the same measure for `CCN(CC)CCSc1nc2ccccc2c(=O)n1-c1ccc(Cl)cc1`: -100%; for `O=C(Nc1ccon1)c1cccn(Cc2cccc(Cl)c2)c1=O`: -100%.
Turning to `Cc1ccccc1-n1c(/C=C/c2ccccc2F)nc2ccccc2c1=O`, the activity change, negative = inhibition was -100%.
On to `CCOc1ccc(NC(=O)CSc2oc(-c3ccccc3)nc2S(=O)(=O)c2ccc(Cl)cc2)cc1`, for which the Potency is 3.69 µM (active).
